Inconclusive results are not listed. Entries that show only a call come without a potency. Active and inactive are the calls of the source. Unless noted, the call rests on the fitted dose curve; in most records, active means well fitted curve in the direction sought with a large enough effect; inconclusive means small, poorly fitted or top-dose-only effect, or another doubt; inactive means no such curve, though single readings can be large; an effect the other way counts as inactive or inconclusive. Residues, ends and D or L forms follow the SMILES beside them. *: point of attachment. Cbz = O=C(OCc1ccccc1)*
Legend:
[1] = NCATS anti-infectives library activity on HEK293 viability as a counter-qHTS vs the C. elegans viability qHTS (AID 1745854);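 further: HEK293 cells exposed to compounds for 24 hr before the viability read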; further: potency means the concentration at half of the fitted maximal effect
In short: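 Counter-screen for cytotoxicity: HEK293, 24 hr, 37C, compounds up to 41.7 uM final (a dilution series, 1:5). Readout CellTiter-Glo luminescence, 10 min RT. Digitonin control, 83.3 uM final.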

[2] = molecular target: Glutathione peroxidase 1 (Homo sapiens) (UniProt P07203); assay: Primary qHTS Assay for Inhibitors of Recombinant Selenoprotein Glutathione Peroxidase 1 (GPX1) (AID 1845191); further: nearly all actives have a fitted effect of over 65% in size
Chain of Glutathione peroxidase 1 (Homo sapiens) (P07203 whole entry, looked up): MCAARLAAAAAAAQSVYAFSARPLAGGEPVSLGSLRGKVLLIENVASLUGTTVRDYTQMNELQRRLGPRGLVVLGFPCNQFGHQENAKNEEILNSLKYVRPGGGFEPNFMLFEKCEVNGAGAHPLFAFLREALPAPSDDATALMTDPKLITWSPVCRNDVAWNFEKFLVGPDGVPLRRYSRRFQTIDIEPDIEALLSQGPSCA
In short: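 GPX1 10 nM, GR 100 nM, GSH 1 mM, NADPH 0.5 mM, CHP 0.5 mM (final). 30-min cpd preincubation, RT. Ex340/Em450 read t=0, t=15 min.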

[3] = molecular target: Nicotinamide N-methyltransferase (Homo sapiens) (UniProt P40261); assay: Confirmatory Screen for Target Class Profiling of Small Molecule Inhibitors of Methyltransferases (AID 1745852); conditions: MTase-Glo luminescence, SAH detection, recombinant enzyme; measured here: NNMT max response; stronger effect = lower value
Chain of Nicotinamide N-methyltransferase (Homo sapiens) (P40261 whole entry, looked up): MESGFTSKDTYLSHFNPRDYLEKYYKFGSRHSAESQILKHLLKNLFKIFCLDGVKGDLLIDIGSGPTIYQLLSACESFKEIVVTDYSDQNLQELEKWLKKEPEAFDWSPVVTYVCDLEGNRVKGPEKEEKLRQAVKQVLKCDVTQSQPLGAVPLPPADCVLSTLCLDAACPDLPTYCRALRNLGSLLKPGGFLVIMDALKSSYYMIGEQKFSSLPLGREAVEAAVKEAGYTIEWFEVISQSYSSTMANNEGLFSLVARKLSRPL

[4] = molecular target: Phenylethanolamine N-methyltransferase (Homo sapiens) (UniProt P11086); assay: as above; conditions: MTase-Glo luminescence, SAH detection, recombinant enzyme; measured here: PNMT max response; stronger effect = lower value
Chain of Phenylethanolamine N-methyltransferase (Homo sapiens) (P11086 whole entry, looked up): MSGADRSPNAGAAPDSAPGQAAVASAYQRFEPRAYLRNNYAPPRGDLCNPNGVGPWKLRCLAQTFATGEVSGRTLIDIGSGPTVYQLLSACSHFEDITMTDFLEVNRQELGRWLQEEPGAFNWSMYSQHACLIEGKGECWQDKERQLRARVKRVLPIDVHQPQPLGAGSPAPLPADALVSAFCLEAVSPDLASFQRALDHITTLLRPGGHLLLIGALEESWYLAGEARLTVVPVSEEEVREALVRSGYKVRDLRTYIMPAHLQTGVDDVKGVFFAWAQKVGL

[5] = NCATS anti-infectives library activity on the primary C. elegans qHTS viability assay (AID 1745855; calls by dose curve; further: potency means the concentration at half of the fitted maximal effect)
In short: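 GFP read-out by 488 nm laser cytometry at day 0, 3 and 7, gated on object perimeter, area and peak intensity, scored viability of PE254-GFP-FLuc worms exposed to compound in S medium with bacterial capsules at 21 °C.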

[6] = Viability counterscreen for antagonist of constitutive androstane receptor (CAR) against the NCATS DSHEA and TCM libraries (AID 1794837);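 further: compound exposure lasted 24 h before viability reading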
In short: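 HepG2-CYP2B6-hCAR cells, 2,500/well, were exposed 24 hr at 37C to substances together with 48 uM CITCO (final). Viability was read as CellTiter-Fluor fluorescence (Ex/Em 405/540 nm) after 1 hr.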

[7] = Viability counterscreen for agonist of constitutive androstane receptor (CAR) against the NCATS DSHEA and TCM libraries (AID 1794838);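 further: HepG2 cells with CYP2B6 reporter and hCAR plus 0.75 µM PK11195 antagonist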
In short: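 HepG2-CYP2B6-hCAR cells (2,500/well) treated 24 h at 37C with compounds plus 0.75 uM PK11195; viability read by CellTiter-Fluor fluorescence, Ex/Em 405/540 nm.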

[8] = molecular target: Nuclear receptor subfamily 1 group I member 3 (Homo sapiens) (UniProt Q14994); assay: Primary qHTS for agonist of constitutive androstane receptor (CAR) against the NCATS DSHEA and TCM libraries (AID 1794839);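 further: HepG2 cells expressing human CAR with a CYP2B6 reporter plus PK11195 antagonist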
Chain of Nuclear receptor subfamily 1 group I member 3 (Homo sapiens) (Q14994 whole entry, looked up): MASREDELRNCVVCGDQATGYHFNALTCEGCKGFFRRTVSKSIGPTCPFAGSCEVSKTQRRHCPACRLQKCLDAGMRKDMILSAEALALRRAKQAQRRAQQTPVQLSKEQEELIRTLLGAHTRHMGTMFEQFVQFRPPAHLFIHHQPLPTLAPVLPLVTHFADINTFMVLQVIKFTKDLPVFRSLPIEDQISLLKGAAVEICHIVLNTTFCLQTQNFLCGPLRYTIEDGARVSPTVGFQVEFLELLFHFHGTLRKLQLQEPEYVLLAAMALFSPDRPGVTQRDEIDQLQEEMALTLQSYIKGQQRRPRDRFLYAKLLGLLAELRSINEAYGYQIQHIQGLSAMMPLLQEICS
In short: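 HepG2-CYP2B6-hCAR cells, 2,500/well, attached 5 h, then dosed with 0.75 µM PK11195 (final) for 24 h at 37 °C. Luciferase luminescence read (ONE-Glo); CellTiter-Fluor viability (Ex/Em 405/540 nm) in same wells; CITCO positive control.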

[9] = HepG2 viability counterscreen (readout 2: ATP content) against the NCATS DSHEA and TCM libraries (AID 1794840)
In short: (§1)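 HepG2 cells, 1,000/well, attached ~4 h, then exposed ~24 h at 37C to substances. Protease activity read by fluorescence of 25 uM GF-AFC (Ex/Em 380/510 nm) after 30 min; ATP then by CellTiter-Glo luminescence.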

[10] = HepG2 viability counterscreen (readout 1: protease activity) against the NCATS DSHEA and TCM libraries (AID 1794841);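 further: cells exposed to compounds for about 24 h before the protease read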
In short: as §1

With CCC(C(=O)O)C1CCC(C)C(C(C)C(O)C(C)C(=O)C(CC)C2OC3(C=CC(O)[C@@]4(CC[C@](C)(C5CC[C@@](O)(CC)C(C)O5)O4)O3)C(C)CC2C)O1 (stereo partly specified) the activity change, negative = cytotoxicity [1] was -17.2% [at 0.334 µM] (inactive) and the Potency [2] was “inactive”.

In the case of Cc1cnc(Nc2ccc(N3CCN(C)CC3)cc2)nc1Nc1cccc(S(=O)(=O)NC(C)(C)C)c1, the activity [3] is reported as -15.4%, the activity [4] is reported as 0.463% and the Potency [2] is reported as “inactive”.

In the case of C=Cc1c(C)c2cc3nc(cc4[nH]c(cc5nc(cc1[nH]2)C(C)=C5CCC(=O)O)c(CCC(=O)OC)c4C)[C@@]1(C)C3=CC=C(C(=O)OC)[C@H]1C(=O)OC, the Potency [1] is reported as “inactive” and the Potency [2] is reported as “inactive”.

In the case of CCS(=O)(=O)Nc1ccc2[nH]c(O)c(C(=Nc3ccc(CN4CCCCC4)cc3)c3ccccc3)c2c1, the Potency [1] is reported as 2 µM (active).

For O=C(Nc1cc2cc[nH]c2cn1)c1ccccc1, the activity [3] was -77.9%, the activity [4] was -83.3% and the Potency [2] was “inactive”.

With C[C@H](NC(=O)[C@@H](O)c1cc(F)cc(F)c1)C(=O)N[C@@H]1C(=O)N(C)c2ccccc2-c2ccccc21 the Potency [1] was “inactive”, the Potency [5] was 0.365 µM (active) and the Potency [2] was “inactive”.

For C[C@@]12C[C@@]3(O)O[C@@H](O1)[C@]1(COC(=O)c4ccccc4)[C@@H]3C[C@@]12O[C@@H]1O[C@H](CO)[C@@H](O)[C@H](O)[C@@H]1O, the outcome [6] was “inactive”, the outcome [7] was “inactive” and the outcome [8] was “inactive”. The outcome [9] was “inactive” and the outcome [10] was “inactive”.

For CC(C)C[C@@H](C=O)NC(=O)[C@H](CC(C)C)NC(=O)[C@H](CC(C)C)NC(=O)OCc1ccccc1 (Cbz-Leu-Leu-Leu-aldehyde), the Potency [5] was “inactive” and the Potency [2] was “inactive”.

For CCN(CC)Cc1ccc2cc(COC(=O)Nc3ccc(C(=O)NO)cc3)ccc2c1, the activity [3] was -7.87% and the activity [4] was -6.29%.

In the case of O=C1CSC(=O)N1C(CCc1ccncc1)COc1ccc(-c2cccc([N+](=O)[O-])c2)cc1 (stereo unspecified), the Potency [2] is reported as “inactive”.

With Oc1cc2c(cc1O)C1c3ccc(O)c(O)c3OCC1(O)C2 (stereo unspecified) the Potency [2] was “inactive”.

In the case of Nc1ccn(C2CO[C@H](CO)O2)c(=O)n1 (stereo partly specified), the Potency [2] is reported as “inactive”.

In the case of Nc1nc(N)c2nc(-c3cccc(O)c3)c(-c3cccc(O)c3)nc2n1, the Potency [2] is reported as “inactive”.

For Cn1cc(-c2ccc3ncc(Cc4ccc5ncccc5c4)n3n2)cn1, the Potency [2] was “inactive”.

For CN(C)CCN1C(=O)c2cccc3cc(N)cc(c23)C1=O, the Potency [2] was “inactive”.

For Cn1cc(C[C@@H](N)C(=O)O)c2ccccc21, the outcome [2] was “inactive [at 9.52 µM]”.

With C[C@H]1COc2c(N3CCN(C)CC3)c(F)cc3c(=O)c(C(=O)O)cn1c23 the Potency [2] was “inactive”.

For CCc1c(O)cc(O)c(C(=O)c2ccc(OCCN3CCOCC3)c(OC)c2)c1CC(=O)N(CCOC)CCOC, the Potency [2] was “inactive”.

With COc1ccc([C@@H]2CNC(=O)C2)cc1OC1CCCC1 the Potency [2] was “inactive”.

With O=C1c2c(O)cccc2[C@@H]([C@@H]2O[C@H](CO)[C@@H](O)[C@H](O)[C@H]2O)c2cc(CO)cc(O)c21 the outcome [6] was “inactive”, the outcome [7] was “inactive” and the outcome [8] was “inactive”. For the same compound, the outcome [9] was “inactive” and the outcome [10] was “inactive”.

For COc1ccc(C[C@@H](C)[C@@H](C)Cc2ccc(OC)c(OC)c2)cc1OC, the Potency [2] was “inactive”.

With CC(=O)O[C@H]1C[C@@H]2CC[C@H]3[C@H]4C[C@H]([N+]5(C)CCCCC5)[C@@H](OC(C)=O)[C@@]4(C)CC[C@@H]3[C@@]2(C)C[C@H]1[N+]1(C)CCCCC1 the Potency [2] was “inactive”.

For C#CCC(Cc1cnc2nc(N)nc(N)c2n1)c1ccc(C(=O)N[C@@H](CCC(=O)O)C(=O)O)cc1 (stereo partly specified), the Potency [2] was “inactive”.

For COc1ccc(Nc2cc(-c3cnc(N)nc3)nc(N3CCOCC3)n2)cn1, the Potency [2] was “inactive”.

In the case of Cc1cncc2cccc(S(=O)(=O)N3CCCN(C(=O)CN)C[C@@H]3C)c12, the Potency [2] is reported as “inactive”.

For CCOC(=O)C1=C(C)NC(=S)NC1c1cccc(O)c1 (stereo unspecified), the Potency [2] was “inactive”.

For COc1cc2c(cc1OC)[C@@H]1C(=O)c3ccc4c(c3O[C@@H]1CO2)C=CC(C)(C)O4, the Potency [2] was “inactive”.

In the case of CC1=C(C(=O)Nc2cc3cn[nH]c3cc2F)C(c2ccc(Cl)cc2F)N=C(c2ccnc(Cl)c2)N1 (stereo unspecified), the Potency [2] is reported as “inactive”.

With CCCCCCCCCCCCCCCC(=O)OC[C@@H](NC(=O)C(Cl)Cl)[C@H](O)c1ccc([N+](=O)[O-])cc1 the Potency [2] was “inactive”.

For CCOc1cc2c(c(F)c1OCC)C(=N)N(CC(=O)c1cc(N3CCOCC3)c(OC)c(C(C)(C)C)c1)C2, the Potency [2] was “inactive”.

For NC(=NCCCCCCN=C(N)N=C(N)Nc1ccc(Cl)cc1)N=C(N)Nc1ccc(Cl)cc1, the Potency [2] was “inactive”.

With CNC(=O)Nc1ccc(-c2nc(N3CC4CCC(C3)O4)c3cnn(C4CCC5(CC4)OCCO5)c3n2)cc1 the Potency [2] was “inactive”.

For Cn1cnc(=N)c2[nH]cnc21, the Potency [2] was “inactive”.

For CCn1c(=O)c2c(nc(C=Cc3ccc(OC)c(OC)c3)n2C)n(CC)c1=O, the Potency [2] was “inactive”.

With CC(N[C@H]1CCCC[C@H]1NC(=O)c1ccc(Cl)cc1)c1cccc2ccccc12 (stereo partly specified) the Potency [2] was “inactive”.

With Cc1cnc(NC(=O)Nc2cc(Br)c(C)cc2OC[C@@H]2CNCCO2)cn1 the Potency [2] was “inactive”.

In the case of CC(C)NC[C@@H](C(=O)N1CCN(c2ncnc3c2[C@H](C)C[C@H]3O)CC1)c1ccc(Cl)cc1, the Potency [2] is reported as “inactive”.

With Nc1nc(=O)n([C@H]2C[C@H](O)[C@@H](CO)O2)cc1F the Potency [2] was “inactive”.

With C[N+]1(C)[C@@H]2C[C@@H](OC(=O)C(O)(c3cccs3)c3cccs3)C[C@H]1[C@@H]1O[C@@H]12 the Potency [2] was “inactive”.

With Cc1noc(-c2ccc(CSCCC(=O)O)cc2)c1NC(=O)OC(C)c1ccccc1Cl (stereo unspecified) the Potency [2] was “inactive”.

In the case of COc1cc(OC)c(NC(=O)Nc2cc(C)on2)cc1Cl, the Potency [2] is reported as “inactive”.

For CC(C)[C@H](CO)Nc1nc(Nc2cccc(Cl)c2)c2ncn(C(C)C)c2n1, the Potency [2] was “inactive”.

With CC(O)(C#Cc1ccc2c(c1)N(c1nc(N)ncc1Cl)CC2)c1nccs1 (stereo unspecified) the Potency [2] was “inactive”.

Source: PubChem BioAssay (NCATS)
